Measurements as given in PubChem BioAssay (EPA / NIEHS).
Records with an inconclusive call do not appear. Activity calls are given as the source filed them. Rule for the calls, unless noted: active = hit-call score of the fitted dose curve at least 0.9, where 1 is the maximum; inactive = score below 0.9.

Columns and labels:
[1] = CCTE_Simmons_MITO_max_resp_rate: CCTE's HepG2 Seahorse XF Respirometric Screening Assay at Maximal Respiratory State [uncoupled], Simmons Lab (AID 2284002); details: actives raise or lower the signal
In short: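 Maximal respiration in HepG2 cells is recorded as OCR by Seahorse XF following FCCP injection. Compounds span 125 nM–100 uM final; activity is called in either direction against DMSO.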

[2] = CCTE_Simmons_MITO_inhib_resp_rate: CCTE's HepG2 Seahorse XF Respirometric Screening Assay at Inhibited Respiratory State [full ETC block], Simmons Lab (AID 2284006); details: actives raise or lower the signal
In short: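 HepG2 cells on Seahorse XF96; oxygen consumption measured after test compound, then FCCP, then rotenone/antimycin A injections over 72 min. Test chemicals at 7 concentrations, 125 nM–100 uM final. OCR fitted bidirectionally versus DMSO.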

[3] = CCTE_Shafer_MEA_acute_spike_number: CCTE's Neural Acute Assay for Total Number of Spikes, Shafer Lab (AID 2284008);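 for AC50: curve fitted for decrease in spike count so AC50 reflects inhibitors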
In short: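 Cortical neurons from rat, matured to DIV 13 or 15 on microelectrode arrays, are recorded at 37 C before and during 40-min exposure to 0.03-40 uM compound. Wells need >/= 10 active electrodes.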

[4] = CCTE_Shafer_MEA_acute_firing_rate_mean: CCTE's Neural Acute Assay for Mean Firing Rate, Shafer Lab (AID 2284009);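 note: analyzed for loss of signal so actives lower firing rate relative to DMSO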
In short: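 Rat primary cortical neurons on 48-well MEA plates, dosed at 0.03-40 uM on DIV 13 or 15; 40 min spontaneous activity recorded at 37 C before and after compound. Spike rate per electrode averaged per well, expressed as percent change from baseline.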

[5] = CCTE_Harrill_HTTr_Viability_MCF7: CCTE's 6-hour Cell Viability Assessment for the High-Throughput Transcriptomics (HTTr) Platform, in MCF-7 cells cultured in DMEM + 10% fetal bovine serum, Harrill Lab (AID 2284010)
In short: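 Membrane integrity was scored by high-content imaging of propidium iodide dye exclusion after a 6 h exposure across an eight-point dilution series. Data were fitted bidirectionally relative to DMSO as negative control and baseline.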

[6] = CCTE_Harrill_HTTr_Apoptosis_MCF7: CCTE's 6-hour Apoptosis Assessment for the High-Throughput Transcriptomics (HTTr) Platform, in MCF-7 cells cultured in DMEM + 10% fetal bovine serum, Harrill Lab (AID 2284011)
In short: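 Cells are dosed with test chemicals at eight concentrations and imaged 6 hours later for caspase-3/7 activity using a green fluorogenic detection reagent. Activity is fitted in both directions against DMSO controls.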

[7] = CCTE_Harrill_HTTr_CellCount_MCF7: CCTE's Cell Proliferation Assessment for the High-Throughput Transcriptomics (HTTr) Platform, Harrill Lab (AID 2284012; active = hit-call score of the fitted dose curve at least 0.9, where 1 is the maximum;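 note: cells exposed to compound for six hours; intended direction is loss of nuclei count meaning fewer cells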)
In short: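 MCF-7 cells were exposed for 6 h to an eight-point dilution series; Hoechst-labeled nuclei were counted by high content imaging. Curves were fitted bidirectionally against DMSO as negative control and baseline, with signal loss indicating reduced cell count.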

[8] = CCTE_Shafer_MEA_acute_burst_number: CCTE's Neural Acute Assay for Single-Electrode Bursts, Shafer Lab (AID 2284013)
In short: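 Primary rat cortical neurons on 16-electrode MEA wells, treated on DIV 13 or 15 with compound at 0.03-40 uM. Single-electrode burst count from 40-min recordings at 37 C before and after exposure; percent change from baseline per well, DMSO negative control.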

[9] = CCTE_Shafer_MEA_acute_burst_duration_mean: CCTE's Neural Acute Assay for Mean Burst Duration, Shafer Lab (AID 2284014);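 note: hits are decreases in mean burst duration relative to DMSO controls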
In short: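 Rat primary cortical neurons on 48-well MEA, treated at DIV 13 or 15 with 0.03-40 uM in at least 3 wells. Value is percent change in mean burst duration, comparing 40 min recordings at 37 C before and during exposure.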

[10] = CCTE_Shafer_MEA_acute_interburst_interval_mean: CCTE's Neural Acute Assay for Mean Interburst Interval, Shafer Lab (AID 2284016);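 note: percent change of mean interburst interval versus each well's own pre-dose baseline; curves fitted for decrease in interburst interval relative to DMSO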
In short: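 Percent change in mean single-electrode interburst interval was calculated per well from 40 min recordings before and after compound (0.03-40 uM). Recordings were made at 37 C on rat cortical cultures at DIV 13 or 15, with spikes detected at 8x rms threshold.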

[11] = CCTE_Shafer_MEA_acute_burst_percentage_mean: CCTE's Neural Acute Assay for Percentage of Spikes in a Burst, Shafer Lab (AID 2284017);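 note: curve fitted for loss of signal so potency reflects decreased burst percentage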
In short: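 Well-level mean burst percentage from a 40-min recording after compound (0.03-40 uM) expressed as percent change from a 40-min baseline at 37C. Cultures: primary rat cortical neurons on MEA, dosed on DIV 13 or 15; fitted downward relative to DMSO.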

[12] = CCTE_Shafer_MEA_acute_burst_percentage_std: CCTE's Neural Acute Assay for Standard Deviation of Burst Percentage, Shafer Lab (AID 2284018);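 note: fitted in the negative direction so actives lower burst percentage SD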
In short: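 Rat primary cortical neurons on 48-well MEAs, DIV 13 or 15, 37 C. 40-min baseline then 40-min recording with compound (0.03-40 uM); well-level SD of per-electrode burst spike percentage, expressed as percent change from baseline.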

[13] = CCTE_Shafer_MEA_acute_per_network_burst_spike_number_std: CCTE's Neural Acute Assay for Standard Deviation of Number of Spikes in a Network Burst, Shafer Lab (AID 2284020);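 note: fitted for decrease in spike-number SD versus DMSO so actives lower it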
In short: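 Rat primary cortical neurons on 48-well MEA (16 electrodes/well), treated DIV 13 or 15 at 0.03-40 uM, ≥3 wells per compound. 40 min recordings at 37 C before and after dosing; value is percent change in network-burst spike-number SD, negative direction vs DMSO.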

[14] = CCTE_Shafer_MEA_acute_per_network_burst_electrodes_number_mean: CCTE's Neural Acute Assay for Mean Number of Electrodes in a Network Burst, Shafer Lab (AID 2284021);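 note: curves fitted for decreases only so hits reduce electrodes per burst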
In short: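 Cultures of rat cortex neurons were exposed on DIV 13 or 15 to compounds at 0.03-40 uM in at least three wells each. Activity over 40 min before and 40 min after exposure at 37 C gave the percent change in electrodes per network burst.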

[15] = CCTE_Shafer_MEA_acute_network_burst_percentage: CCTE's Neural Acute Assay for Percentage of Network Bursts, Shafer Lab (AID 2284022);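 note: curves fitted for loss so actives lower network burst percentage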
In short: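 Cortical neurons from rat were grown over microelectrode arrays and used on day 13 or 15 in vitro. Wells with at least 10 active electrodes received test chemical at 0.03-40 uM. Activity during 40 min of exposure was compared with the preceding 40-min baseline.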

[16] = CCTE_Shafer_MEA_acute_cross_correlation_HWHM: CCTE's Neural Acute Assay for Cross Correlation at Half Width at Half Maximum, Shafer Lab (AID 2284026);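 note: percent change per well from pre-dose baseline in spike cross-correlogram half width; hits are a decrease in cross-correlogram half width relative to DMSO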
In short: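 Primary cortex (rat), MEA, DIV 13/15; compound 0.03-40 uM; 40 min pre + 40 min post at 37 C; spike threshold 8x rms; wells need ≥10 active electrodes; endpoint = % change in cross-correlogram HWHM vs baseline, DMSO negative control.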

[17] = CCTE_Shafer_MEA_acute_synchrony_index: CCTE's Neural Acute Assay for Synchrony, Shafer Lab (AID 2284027);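 note: network synchrony index of spontaneous spiking in primary rat cortical neurons on MEAs; fitted for loss of signal so actives lower synchrony relative to DMSO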
In short: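 Primary rat cortical neurons on 16-electrode MEA wells were recorded 40 min at baseline (DIV 13 or 15) and 40 min after compound (0.03-40 uM) at 37 C. Synchrony index (0-1) expressed as percent change from baseline, versus DMSO.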

[18] = CCTE_Simmons_MITO_viability: CellTiter-Glo Viability Assessment for CCTE's HepG2 Seahorse XF Respirometric Screening Assay [post-hoc], Simmons Lab (AID 2284007; active = hit-call score of the fitted dose curve at least 0.9, where 1 is the maximum)
In short: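 HepG2 cells from the Seahorse XF respirometry run were exposed 90 min to a 7-point series, 125 nM–100 uM final, DMSO vehicle; ATP content then read by luciferase luminescence. Three biological replicates, technical singles; loss of signal fitted versus DMSO.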

[19] = target: Ratio of Nucleoli Translocation and Cytoplasm, AR (gene 367) (UniProt P10275); assay: UPITT_HCI_U2OS_AR_TIF2_Nucleoli_Cytoplasm_Ratio_Agonist: University of Pittsburgh U2OS Androgen Receptor-Transcriptional Intermediary Factor 2 (AR-TIF2) Agonism High Content Imaging Assay for Ratio of Nucleoli Translocation and Cytoplasm (AID 2284000; active = hit-call score of the fitted dose curve at least 0.9, where 1 is the maximum;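 note: hits raise the red nucleolar to cytoplasm ratio above vehicle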)
Chain of Ratio of Nucleoli Translocation and Cytoplasm, AR (gene 367) (P10275 whole entry, looked up): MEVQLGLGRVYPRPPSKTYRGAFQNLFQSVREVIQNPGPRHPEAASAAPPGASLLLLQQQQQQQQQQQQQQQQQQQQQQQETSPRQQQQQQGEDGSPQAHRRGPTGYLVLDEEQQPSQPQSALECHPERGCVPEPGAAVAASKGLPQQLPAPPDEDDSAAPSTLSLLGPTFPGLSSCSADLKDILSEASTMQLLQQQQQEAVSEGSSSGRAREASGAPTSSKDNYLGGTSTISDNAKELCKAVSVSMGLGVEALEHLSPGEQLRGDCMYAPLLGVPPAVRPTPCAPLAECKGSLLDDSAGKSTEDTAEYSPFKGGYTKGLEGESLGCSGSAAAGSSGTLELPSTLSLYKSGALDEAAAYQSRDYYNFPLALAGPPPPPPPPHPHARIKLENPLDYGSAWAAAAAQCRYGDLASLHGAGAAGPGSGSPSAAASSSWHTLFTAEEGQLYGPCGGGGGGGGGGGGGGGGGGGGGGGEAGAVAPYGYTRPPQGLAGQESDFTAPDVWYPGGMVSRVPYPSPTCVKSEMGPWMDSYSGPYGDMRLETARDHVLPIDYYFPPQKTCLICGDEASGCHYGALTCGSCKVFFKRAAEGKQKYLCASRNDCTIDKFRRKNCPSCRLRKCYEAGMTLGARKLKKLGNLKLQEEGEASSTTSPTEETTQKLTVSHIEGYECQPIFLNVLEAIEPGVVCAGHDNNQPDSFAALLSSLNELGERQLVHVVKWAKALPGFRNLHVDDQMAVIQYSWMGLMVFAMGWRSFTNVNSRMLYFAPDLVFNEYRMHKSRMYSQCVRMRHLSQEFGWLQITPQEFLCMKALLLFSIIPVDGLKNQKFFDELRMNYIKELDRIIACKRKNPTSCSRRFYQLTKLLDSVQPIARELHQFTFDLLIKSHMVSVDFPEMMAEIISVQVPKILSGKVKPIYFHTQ
In short: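 U2OS cells expressing RFP-tagged human AR and GFP-tagged TIF2; high-content imaging ratio of nucleolar to cytoplasmic red fluorescence, fitted as gain of signal vs DMSO. Single point at 20 uM final (0.2% DMSO); concentration-response 0.195-50 uM final (0.5% DMSO).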

Measured: AC50

CCOC(=O)c1ccc(C2CCC(NC[C@H](O)COc3ccc(O)c(NS(C)(=O)=O)c3)CC2)cc1 (stereo partly specified)
inactive: [1] | [2] | [3] | [4] | [5] | [6] | [7] | [8] | [9] | [10] | [12] | [13] | [14] | [15] | [16]
active: [11] 30.2 µM | [17] 28.8 µM

Cn1c(=O)cc(Oc2ccc(F)cc2F)c2cnc(NCC(C)(C)O)nc21
inactive: [1] | [2] | [18] | [5] | [6]

Nc1cccc(N)c1
active: [2] 28.7 µM
inactive: [1] | [18] | [5] | [6]

CCOc1cccc(-n2cc(C(=O)N3CCN(c4cc(C(=O)O)c5ccccc5c4)CC3)nc2-c2ccc(C)cc2)c1
inactive: [19] | [1] | [2] | [5] | [6] | [7]

CC(C)c1cccc(C(C)C)c1N1C(=O)c2ccc(O)cc2C1=O
active: [1] 20.3 µM
inactive: [2] | [18] | [5] | [6] | [7]

O=c1[nH]c2ccc(S(=O)CCN3CCC(Cc4ccc(F)cc4)CC3)cc2o1 (stereo unspecified)
inactive: [2] | [5] | [6]
active: [1] 35.5 µM

Cc1ccc(O)cc1
inactive: [19] | [5] | [6] | [7]

Fc1ccccc1[C@@H](F)COC1CCC(Nc2ncnc3[nH]ncc23)CC1 (stereo partly specified)
inactive: [2] | [18] | [5] | [6] | [7]
active: [1] 13.8 µM

CCCCCCc1ccc(O)cc1O
active: [19] 14.8 µM | [1] 41.4 µM | [3] 12.8 µM | [4] 12.9 µM | [8] 12.5 µM | [10] 30.1 µM | [11] 15 µM | [12] 27.8 µM | [13] 15.9 µM | [14] 8.5 µM | [16] 20 µM | [17] 6.73 µM
inactive: [2] | [5] | [6] | [7] | [9] | [15]
